{"source": "PubChem BioAssay (Tox21)", "note": "Active and inactive are the calls of the source. Calls come from the whole dose curve; as a rule, active = well fitted activation curve with a large enough effect in the repeat runs; inconclusive = weak or mixed curves; inactive = flat fitted curve, though single readings scatter."}
{"assay": "A CellTox Green Cytotoxicity Assay to monitor cytotoxicity in HEK293 cells - 0 hour (AID 1224869); note: nearly all actives have a fitted effect of over 50% in size", "details": "CellTox Green fluorescence; series mostly up to 76.8 µM", "procedure,_shortened": "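Fluorescence from a DNA-binding dye excluded by viable cells was measured repeatedly in the same HEK293 wells (600 cells/well) during continuous compound exposure at 37 C. Each assay gives one read point: 0, 8, 16, 24, 32 or 40 h.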"}
{"smiles": "CC1(C)OC[C@@H](COC(=O)CCc2ccc(OC[C@@H](O)CNCCNC(=O)N3CCOCC3)cc2)O1", "outcome": "inactive"}
{"smiles": "CN(C)CCN(C)CCN(C)C", "outcome": "inactive"}
{"smiles": "CN(C)C(=O)Oc1cccc([N+](C)(C)C)c1", "outcome": "inactive"}
{"smiles": "CCCOC(=O)CC", "outcome": "inactive"}
{"smiles": "CC1CCC(CO)CC1", "note": "(centres undefined)", "outcome": "inactive"}
{"smiles": "CC(C)CC(C)(N)C#N", "note": "(centres undefined)", "outcome": "inactive"}
{"smiles": "c1coc(CNc2ncnc3nc[nH]c23)c1", "outcome": "inactive"}
{"smiles": "C1CCC2(CCCCO2)OC1", "outcome": "inactive"}
{"smiles": "COCCOC[C@H](CC1(C(=O)NC2CCC(C(=O)O)CC2)CCCC1)C(=O)Oc1ccc2c(c1)CCC2", "note": "(some centres undefined)", "outcome": "inactive"}
{"smiles": "CCC1C(=O)OCC1Cc1cncn1C", "note": "(centres undefined)", "outcome": "inactive"}
{"smiles": "CN(C)CCCCCCN(C)C", "outcome": "inactive"}
{"smiles": "CCCn1cc[n+](C)c1C", "outcome": "inactive"}
{"smiles": "CCCO[Si](OCCC)(OCCC)OCCC", "outcome": "inactive"}
{"smiles": "NC(=O)NC1N=C([O][Al])NC1=O", "note": "(centres undefined)", "outcome": "inactive"}
{"smiles": "COc1ccccc1OCC1CNC(=O)O1", "note": "(centres undefined)", "outcome": "inactive"}
{"smiles": "C[N+]1(C)[C@@H]2CC(OC(=O)[C@H](CO)c3ccccc3)C[C@H]1[C@@H]1O[C@@H]12", "note": "(some centres undefined)", "outcome": "inactive"}
{"smiles": "O=C(O)CNC(=O)c1ccccc1", "outcome": "inactive"}
{"smiles": "[O-][n+]1cccc(CO)c1", "outcome": "inactive"}
{"smiles": "CC(C)C1CCC(O)CC1", "note": "(centres undefined)", "outcome": "inactive"}
{"smiles": "CCOC(=O)c1ccccc1", "outcome": "inactive"}
{"smiles": "COc1cc2c(cc1OC)-c1cc3ccc(OC)c(OC)c3c[n+]1CC2", "outcome": "inactive"}
{"smiles": "O=C1c2ccccc2C(=O)c2cc(O)ccc21", "outcome": "inactive"}
{"smiles": "CCOc1ccccc1OCC", "outcome": "inactive"}
{"smiles": "CCCCOCCOC(=O)COc1cc(Cl)c(Cl)cc1Cl", "outcome": "inactive"}
{"smiles": "CC(C)COC(=O)c1ccc(N)cc1", "outcome": "inactive"}
{"smiles": "COc1cc(C(=O)NCc2ccc(OCCN(C)C)cc2)cc(OC)c1OC", "outcome": "inactive"}
{"smiles": "Cc1ccnc(NS(=O)(=O)c2ccc(N)cc2)n1", "outcome": "inactive"}
{"smiles": "COC(=O)C1=C(C)NC(C)=C(C(=O)OC(C)C)C1c1cccc2nonc12", "note": "(centres undefined)", "outcome": "inactive"}
{"smiles": "NCCCC[C@H](N[C@@H](CCc1ccccc1)C(=O)O)C(=O)N1CCC[C@H]1C(=O)O", "outcome": "inactive"}
{"smiles": "Cc1coc2ccccc2c1=O", "outcome": "inactive"}
{"smiles": "CCCCCCCCCC[N+](C)(C)[O-]", "outcome": "inactive"}
{"smiles": "O=C(c1ccccc1O)c1ccccc1O", "outcome": "inactive"}
{"smiles": "NC(=O)Cc1cccc2ccccc12", "outcome": "inactive"}
{"smiles": "C=C(C)C(=O)OCCOCCOCCOCCOC(=O)C(=C)C", "outcome": "inactive"}
{"smiles": "CC12CCC(C(=O)C1=O)C2(C)C", "note": "(centres undefined)", "outcome": "inactive"}
{"smiles": "COc1cc(C)nc(-n2nc(C)cc2OC)n1", "outcome": "inactive"}
{"smiles": "CCCC[N+](C)(CCCC)CCCC", "outcome": "inactive"}
{"smiles": "O=Cc1cccc(Br)c1", "outcome": "inactive"}
{"smiles": "CCOc1c(N2CCOCC2)cnn(C)c1=O", "outcome": "inactive"}
